Inconclusive results are not listed. Some structures have more than one record in an assay (separate samples or runs), and their calls can disagree. Activity calls are given as the source filed them. Unless noted, calls follow the shape of the full dose curve.

Among the data in PubChem BioAssay (Tox21) are Potency values, retold here.

Experiment [1] in a line: Nuclear factor erythroid 2-related factor 2/antioxidant responsive element (Nrf2/ARE) small molecule agonists: luciferase reporter gene qHTS assay in human keratinocytes (AID 1919969). Also: nearly all actives have a fitted effect of over 35% in size. Also: potency is read from the fitted curve at half-maximal effect. A general note: In a reporter assay the amount or activity of a reporter protein is the signal.
The target of experiment [2] is Gonadotropin-releasing hormone receptor (Homo sapiens) (UniProt P30968). The experiment can be described thus: Human gonadotropin-releasing hormone receptor (GnRHR) small molecule agonists, calcium flux assay in GnRHR-HEK293 cells (AID 1920063). Also: nearly all actives have a fitted effect of over 35% in size. The essentials: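 Compounds dissolved in DMSO are pin-transferred onto dye-loaded GnRHR-HEK293 cells, which were seeded 18 h before at 37 C/5% CO2. Calcium signal is read as fluorescence intensity at 1 s intervals for 3 min.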
On the technique in general: A change in cytosolic calcium serves as a functional read-out for many receptors and channels.

Experiment [3] has as its target KiSS-1 receptor (Homo sapiens) (UniProt Q969F8). Kind of experiment: Human kisspeptin (KISS1R) small molecule agonists, calcium flux assay in KISS1R-HEK293 cells (AID 1920064; active = well fitted activation curve with a large enough effect in the repeat runs). An outline of the steps:
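Cell line: HEK293, stable human KISS1R. Dye loading 1 h at 37 C after 18 h culture. Read: kinetic fluorescence, 480/540 nm, 3 min at 1 s intervals.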

Experiment [4] can be described thus: G protein-coupled receptor (GPCR) small molecule agonists, calcium flux assay: HEK293 wild type cell line counter screen (AID 1920065). The essentials: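 Tox21 10K compounds, 15 concentrations each in triplicate, pin-transferred in DMSO onto dye-loaded cells; kinetic read at 480/540 nm for 3 min, 1 s intervals.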
The nature of experiment [5]: p53 small molecule agonists, cell-based qHTS assay with human liver microsomes (AID 1963577).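 Also: p53 response element beta-lactamase reporter cells with liver microsomes plus NADPH.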 An outline of the steps: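 Reporter activation was measured by LiveBLAzer fluorescence intensity in p53RE-bla cells, which had been exposed to compounds for 16 h at 37 C alongside 0.5 mg/mL human liver microsomes and 0.5 mg/mL NADPH (final concentrations).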
For orientation: Quantitative high-throughput screening tests each substance at several concentrations.

Experiment [6] can be described thus: p53 small molecule agonists, cell-based qHTS assay with rat liver microsomes (AID 1963578). An outline of the steps: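 Compound in DMSO added to p53RE-bla cells 5 h post-plating; rat microsomes/NADPH 0.5 mg/mL final; 16 h, 37 C; LiveBLAzer 2 h RT.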
Experiment [7] is described as follows: p53 small molecule agonists, cell-based qHTS assay with human liver microsomes: qHTS cell viability counter screen (AID 1963579). Also: nearly all actives have a fitted effect of over 45% in size. Also: potency is read from the fitted curve at half-maximal effect. The essentials:
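HLM-supplemented (0.5 mg/mL final) and NADPH-supplemented (0.5 mg/mL final) p53RE-bla cultures, 4,000 cells per well, were dosed with compounds in DMSO for 16 h at 37 C; luminescent ATP detection (CellTiter-Glo, 30 min, room temperature) quantified surviving cells.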

Experiment [8] is described as follows: p53 small molecule agonists, cell-based qHTS assay with rat liver microsomes: qHTS cell viability counter screen (AID 1963580). Also: nearly all actives have a fitted effect of over 45% in size. The essentials: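 Counter screen for cytotoxicity under metabolic activation: rat liver microsomes and NADPH, 0.5 mg/mL final each, added with compounds to p53RE-bla HCT-116 cells; 16 h at 37 C, then ATP luminescence read.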
Experiment [9] in a line: p53 small molecule agonists, cell-based qHTS assay (AID 1963582; active = well fitted activation curve with a large enough effect in the signal ratio in the repeat runs, not every such curve was filed as active; the % refers to the signal ratio; also: potency is read from the fitted curve at half-maximal effect). The essentials:
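16 h compound exposure (37 C) of p53 response element–bla cells, preceded by 5 h recovery at 37 C/5% CO2; read-out via LiveBLAzer B/G FRET substrate, 2 h RT, fluorescence intensity.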

Experiment [10] has as its target Muscarinic acetylcholine receptor M1 (Homo sapiens) (UniProt P11229). Kind of experiment: Cholinergic receptor muscarinic 1 (CHRM1) small molecule antagonists, cell-based qHTS assay (AID 1963588). Also: nearly all actives have a fitted effect of over 40% in size. An outline of the steps: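 Compounds were tested at 15 concentrations in three independent runs. Dye-loaded CHRM1-CHO cells were exposed 5 min at room temperature before stimulation by acetylcholine added at 50nM. Intracellular calcium was read kinetically on FDSS for 3 min.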

Experiment [11] concerns the target Beta-2 adrenergic receptor (Homo sapiens) (UniProt P07550). Kind of experiment: Adrenergic beta2 receptor (ADRB2) small molecule antagonists, cell-based qHTS assay (AID 1963592). Also: series mostly up to about 92 µM; nearly all actives have a fitted effect of over 50% in size. The essentials:
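Assay format: CHO-ADRB2 cells, 18-20hr seeding at 37C/5% CO2, then compound plus 1nM isoproterenol agonist mix for 0.5hr RT. Homogeneous time-resolved fluorescence cAMP detection after 1hr, expressed as 665/615 nm ratio.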

Experiment [12] addresses D(2) dopamine receptor (Homo sapiens) (UniProt P14416). The experiment can be described thus: Dopamine D2 receptor (DRD2) small molecule agonists, cell-based qHTS assay (AID 1963594). Also: nearly all actives have a fitted effect of over 35% in size. The essentials: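 HEK293 cells stably expressing DRD2 were cultured 24 h at 37 C, then given Ro20-1724 (0.1 mM final) and compounds for 10 min at room temperature. NKH477 (200nM) was then added for 30 min. cAMP was read by HTRF.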

Experiment [13] is described as follows: p53 small molecule agonists, cell-based qHTS assay: qHTS cell viability counter screen (AID 1963581). Also: nearly all actives have a fitted effect of over 45% in size. The essentials: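 ATP content measured by luminescence in HCT-116 p53RE-bla cells treated 16 h at 37 C, same wells as the reporter screen.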
The target in experiment [14] is 5-hydroxytryptamine receptor 2A (Homo sapiens) (UniProt P28223). Kind of experiment: 5-hydroxytryptamine receptor 2A (HTR2A) small molecule antagonists, cell-based qHTS assay (AID 1963586). Also: nearly all actives have a fitted effect of over 45% in size. The essentials:
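CHO cells stably expressing human HTR2A were plated for 18 h at 37 C, then loaded with calcium dye for 1 h. Compounds were preincubated 5 min at room temperature before DOI (4 nM solution) was added. Kinetic fluorescence was read for 3 min.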

Experiment [15] has the same target. Kind of experiment: 5-hydroxytryptamine receptor 2A (HTR2A) small molecule agonists, cell-based qHTS assay (AID 1963587). Also: nearly all actives have a fitted effect of over 30% in size. Also: potency is read from the fitted curve at half-maximal effect. An outline of the steps:
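HTR2A-CHO cells, plated 18 h at 37 C/5% CO2, dye-loaded 1 h at 37 C; compounds in DMSO added by pin tool (agonist mode). Intracellular calcium flux read as kinetic fluorescence on FDSS over 2 min at 1 s intervals.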

Experiment [16] addresses Muscarinic acetylcholine receptor M1 (Homo sapiens) (UniProt P11229). The experiment can be described thus: Cholinergic receptor muscarinic 1 (CHRM1) small molecule agonists, cell-based qHTS assay (AID 1963589). Also: nearly all actives have a fitted effect of over 35% in size. An outline of the steps:
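Homogeneous fluorescence calcium flux, agonist mode. Human M1-expressing CHO cells; compound dosed at 15 concentrations, three independent runs; signal sampled every 1 sec.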

Experiment [17] addresses Beta-2 adrenergic receptor (Homo sapiens) (UniProt P07550). Kind of experiment: Adrenergic beta2 receptor (ADRB2) small molecule agonists, cell-based qHTS assay (AID 1963593).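 Also: CHO cells stably overexpressing human ADRB2.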 The essentials: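 CHO cells stably over-expressing ADRB2 were plated overnight at 37C, then dosed with compounds plus a stimulation mix containing 100uM IBMX and 25uM Ro-20-1724 for 0.5hr at room temperature. cAMP was measured by HTRF competition, 1hr.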

Experiment [18] deals with D(2) dopamine receptor (Homo sapiens) (UniProt P14416). The experiment can be described thus: Dopamine D2 receptor (DRD2) small molecule antagonists, cell-based qHTS assay (AID 1963595; active = well fitted inhibition curve with a large enough effect in the signal ratio in the repeat runs, with a control signal flat; the % refers to the signal ratio; also: potency is read from the fitted curve at half-maximal effect). An outline of the steps: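 Cells were plated and grown for 24 h at 37 °C. Ro20-1724 (0.1 mM final) went in first, then compound for 10 min. NKH477 (200 nM) with quinpirole (12 nM) followed for 30 min at RT, then HTRF detection reagents for 1 h.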

A short description of experiment [19]: cAMP Responsive Elements (CRE) small molecule agonists, cell-based qHTS assay (AID 1963590). An outline of the steps:
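HEK 293T cells stably bearing CRE-bla were plated at 2,000 cells per well and rested 18 h. Compounds, positive controls or DMSO were added for 3 h at 37 C. LiveBLAzer B/G substrate was then loaded for 2 h at room temperature.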

Experiment [20] can be described thus: cAMP Responsive Elements (CRE) small molecule antagonists, cell-based qHTS assay (AID 1963591; active = well fitted inhibition curve with a large enough effect in the signal ratio in the repeat runs, not every such curve was filed as active; the % refers to the signal ratio). An outline of the steps: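 First, CRE-bla HEK293T cells settled 18 h at 37 C. Next, compound and 0.25 uM final NKH477 were applied for 3 h. Last, LiveBLAzer B/G substrate was loaded for 2 h at room temperature.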

Beta-2 adrenergic receptor (Homo sapiens), sequence (P07550 whole entry, looked up): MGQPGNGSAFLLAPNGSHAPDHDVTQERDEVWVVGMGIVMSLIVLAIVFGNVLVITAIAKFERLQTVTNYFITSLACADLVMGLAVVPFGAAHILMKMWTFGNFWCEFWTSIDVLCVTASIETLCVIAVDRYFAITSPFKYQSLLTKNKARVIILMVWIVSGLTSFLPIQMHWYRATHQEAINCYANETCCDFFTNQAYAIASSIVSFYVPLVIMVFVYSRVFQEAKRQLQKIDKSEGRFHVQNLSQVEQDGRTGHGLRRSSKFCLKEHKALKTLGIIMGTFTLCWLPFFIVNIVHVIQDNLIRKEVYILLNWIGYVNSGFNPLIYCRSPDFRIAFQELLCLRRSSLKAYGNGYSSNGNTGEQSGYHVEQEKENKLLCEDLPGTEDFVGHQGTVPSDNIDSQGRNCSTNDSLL
5-hydroxytryptamine receptor 2A (Homo sapiens), sequence (P28223 whole entry, looked up): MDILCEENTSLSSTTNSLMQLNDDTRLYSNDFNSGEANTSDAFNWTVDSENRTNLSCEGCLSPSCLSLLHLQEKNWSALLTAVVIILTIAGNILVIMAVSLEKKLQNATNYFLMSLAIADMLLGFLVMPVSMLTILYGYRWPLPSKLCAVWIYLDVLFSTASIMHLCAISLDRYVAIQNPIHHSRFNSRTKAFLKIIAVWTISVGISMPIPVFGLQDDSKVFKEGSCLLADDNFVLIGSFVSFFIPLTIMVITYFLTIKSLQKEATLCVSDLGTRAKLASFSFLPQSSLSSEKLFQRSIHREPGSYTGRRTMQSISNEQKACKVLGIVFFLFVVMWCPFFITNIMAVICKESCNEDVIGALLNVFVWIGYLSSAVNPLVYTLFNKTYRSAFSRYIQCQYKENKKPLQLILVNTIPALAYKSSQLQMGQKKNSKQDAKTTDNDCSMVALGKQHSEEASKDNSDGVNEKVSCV
Muscarinic acetylcholine receptor M1 (Homo sapiens), sequence (P11229 whole entry, looked up): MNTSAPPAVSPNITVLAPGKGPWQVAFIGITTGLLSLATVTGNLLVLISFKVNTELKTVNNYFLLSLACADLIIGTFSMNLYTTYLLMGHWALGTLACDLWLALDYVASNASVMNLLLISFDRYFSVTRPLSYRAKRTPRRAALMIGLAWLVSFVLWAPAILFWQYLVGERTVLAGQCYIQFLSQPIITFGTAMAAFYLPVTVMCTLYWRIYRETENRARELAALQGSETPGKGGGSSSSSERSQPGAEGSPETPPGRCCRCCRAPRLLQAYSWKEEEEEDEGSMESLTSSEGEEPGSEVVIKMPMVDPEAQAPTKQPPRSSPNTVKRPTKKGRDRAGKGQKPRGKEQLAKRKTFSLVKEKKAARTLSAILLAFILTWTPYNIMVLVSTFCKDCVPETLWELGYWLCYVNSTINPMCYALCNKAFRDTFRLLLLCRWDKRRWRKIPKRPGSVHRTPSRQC
Gonadotropin-releasing hormone receptor (Homo sapiens), sequence (P30968 whole entry, looked up): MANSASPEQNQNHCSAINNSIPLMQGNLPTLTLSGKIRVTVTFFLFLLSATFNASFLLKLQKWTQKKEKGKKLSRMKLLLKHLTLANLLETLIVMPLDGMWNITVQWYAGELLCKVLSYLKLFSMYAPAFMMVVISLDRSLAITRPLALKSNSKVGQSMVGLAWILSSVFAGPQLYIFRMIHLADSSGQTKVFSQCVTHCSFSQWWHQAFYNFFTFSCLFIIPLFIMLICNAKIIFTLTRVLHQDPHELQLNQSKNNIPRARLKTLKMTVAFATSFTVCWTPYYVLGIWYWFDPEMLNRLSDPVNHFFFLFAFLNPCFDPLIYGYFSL
KiSS-1 receptor (Homo sapiens), sequence (Q969F8 whole entry, looked up): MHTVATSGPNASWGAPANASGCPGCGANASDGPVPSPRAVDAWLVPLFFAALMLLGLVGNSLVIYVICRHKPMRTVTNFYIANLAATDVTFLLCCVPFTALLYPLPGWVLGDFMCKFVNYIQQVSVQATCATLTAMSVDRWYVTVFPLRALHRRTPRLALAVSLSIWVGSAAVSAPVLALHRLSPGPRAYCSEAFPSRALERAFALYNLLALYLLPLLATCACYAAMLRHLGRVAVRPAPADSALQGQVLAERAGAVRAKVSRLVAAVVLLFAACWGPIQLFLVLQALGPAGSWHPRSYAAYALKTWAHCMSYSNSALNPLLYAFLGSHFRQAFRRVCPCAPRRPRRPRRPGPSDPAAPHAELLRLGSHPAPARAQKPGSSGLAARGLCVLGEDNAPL
D(2) dopamine receptor (Homo sapiens), sequence (P14416 whole entry, looked up): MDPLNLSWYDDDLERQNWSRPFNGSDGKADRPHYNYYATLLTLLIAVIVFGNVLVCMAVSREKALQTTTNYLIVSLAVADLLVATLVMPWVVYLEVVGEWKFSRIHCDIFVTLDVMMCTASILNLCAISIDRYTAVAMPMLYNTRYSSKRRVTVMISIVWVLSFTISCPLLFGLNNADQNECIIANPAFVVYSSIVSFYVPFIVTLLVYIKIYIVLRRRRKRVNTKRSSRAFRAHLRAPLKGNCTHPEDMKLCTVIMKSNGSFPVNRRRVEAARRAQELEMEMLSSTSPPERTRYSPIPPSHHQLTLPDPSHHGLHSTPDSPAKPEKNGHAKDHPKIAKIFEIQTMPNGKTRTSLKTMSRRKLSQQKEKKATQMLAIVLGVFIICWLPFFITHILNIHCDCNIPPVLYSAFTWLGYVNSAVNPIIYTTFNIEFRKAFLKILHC

Take `CC(C)(C)C(O)/C(=C\c1ccc(Cl)cc1Cl)n1cncn1` (centres undefined): the Potency entry in [1], in experiment [2], in experiment [3], in experiment [4], in [5] and in experiment [6] was “inactive” throughout. Moreover, the Potency result in experiment [7], in [8], in experiment [9], in experiment [10], in experiment [11] and in [12] was “inactive” throughout.
Take `O=C(N[C@H](c1ccccc1)[C@@H]1CN2CCC1CC2)c1c(Cl)ccc(C(F)(F)F)c1Cl`: the Potency entry in experiment [1], in experiment [2], in experiment [3], in [4], in experiment [5] and in experiment [6] was “inactive” throughout. For the same molecule, the Potency result in [7], in [8], in experiment [13], in [9], in [14] and in experiment [15] was “inactive” each time. For the same molecule, the Potency entry in experiment [16], in experiment [11], in experiment [17] and in experiment [18] was “inactive” each time.
For `CC(C)(c1ccccc1)c1ccc(O)cc1`, the Potency result in experiment [1], in [2], in [3], in experiment [4], in [5] and in experiment [6] was “inactive” throughout. For the same molecule, the Potency entry in experiment [8], in experiment [13], in experiment [9], in [10], in [16] and in experiment [11] was “inactive” in each case. Moreover, the Potency result in experiment [17] and in [12] was “inactive” each time. Also, the Potency was 45.4 µM (active) and inactive in experiment [7]; 54.5 µM (active) and inactive in [15]; 61.1 µM (active) in experiment [18].
As for `CC1=C(C(=O)Nc2ccccc2)S(=O)(=O)CCO1`, the Potency in [1] is 10.9 µM (active); in [9], 28.9 µM (active). In addition, the Potency result in [2], in experiment [3], in experiment [4], in experiment [5], in experiment [6] and in experiment [7] was “inactive” throughout. Moreover, the Potency result in experiment [8], in experiment [14], in [15], in experiment [10], in experiment [16] and in experiment [19] was “inactive” in each case. The Potency entry in experiment [20], in experiment [11], in experiment [12] and in [18] was “inactive” throughout.
`CC1(C)CC/C(=C/c2ccc(Cl)cc2)C1(O)Cn1cncn1` (centres undefined): the Potency in experiment [1] is 43 µM (active). Moreover, the Potency result in experiment [2], in [3], in [4], in experiment [5], in experiment [6] and in experiment [7] was “inactive” in each case. Also, the Potency result in experiment [8], in [10], in [16] and in experiment [18] was “inactive” throughout.
As to `CC1(C)C(C(=O)OC(C#N)c2cccc(Oc3ccccc3)c2)C1(C)C` (centres undefined), the Potency entry in experiment [1], in experiment [2], in experiment [3], in [4], in experiment [5] and in experiment [6] was “inactive” each time. Further, the Potency result in [7], in experiment [8], in experiment [13], in experiment [9], in experiment [14] and in experiment [10] was “inactive” throughout. Also, the Potency result in experiment [16], in experiment [19], in experiment [20], in experiment [11] and in [12] was “inactive” each time. Besides, in experiment [15], the Potency was 39.2 µM (active) and inactive.
Consider `COc1cccc2c1cc([N+](=O)[O-])c1c(C(=O)O)cc3c(c12)OCO3`, for which the Potency in experiment [1] was 12.2 µM (active). Further, the Potency result in [2], in experiment [3], in experiment [4], in experiment [5], in experiment [6] and in [7] was “inactive” in each case. Also, the Potency result in experiment [13], in experiment [15], in [10], in experiment [16] and in experiment [12] was “inactive” in each case.
On to `CC/C(=N\OC/C=C/Cl)C1=C(O)CC(C2CCOCC2)CC1=O` (centres undefined), for which the Potency entry in experiment [1], in experiment [2], in [3], in experiment [4], in [5] and in experiment [6] was “inactive” throughout. Further, the Potency entry in experiment [7], in experiment [8], in experiment [13], in [15], in [10] and in experiment [16] was “inactive” each time. For the same molecule, the Potency entry in experiment [11], in [12] and in experiment [18] was “inactive” in each case.
